Records with an inconclusive call do not appear. Calls of active or inactive are those of the source. How the source made its calls: active means hit-call score of the fitted dose curve at least 0.9, where 1 is the maximum; inconclusive means response in the unintended direction; inactive means score below 0.9.

Experiment [1] can be described thus: ACEA_AR_agonist_AUC_viability: ACEA Biosciences xCELLigence Real-Time Cell Analysis on Androgen Receptor Agonism for Viability (AID 2283775).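 On AC50: viability read 80 hours after compound addition.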 The method, boiled down: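 Read-out is area under the impedance curve at 80 h post-dose in 22Rv1 cells, with DMSO as baseline and signal loss taken as reduced viability. Compounds ran in duplicate from 100 uM final.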
The nature of experiment [2]: ACEA_AR_antagonist_AUC_viability: ACEA Biosciences xCELLigence Real-Time Cell Analysis on Androgen Receptor Antagonism for Viability (AID 2283776).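 Further: 22Rv1 human prostate cancer cells growing on impedance electrode plates; area under impedance growth curve at 80 h after dosing as viability; hits lower the growth signal relative to DMSO meaning cytotoxicity.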 The method, boiled down: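 Viability endpoint from label-free cell-index monitoring: 22Rv1 cultures treated with an eight-point 1:4 dilution series starting at 100 uM final, AUC at 80 h fitted against DMSO.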
Experiment [3] can be described thus: ACEA_ER_AUC_viability: ACEA Biosciences xCELLigence Real-Time Cell Analysis on Estrogen Receptor Agonism for Viability (AID 2283782).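 Further: continuous compound exposure with impedance area under curve over 80 h; hit means loss of impedance signal meaning reduced cell growth or viability.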 The method, boiled down: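 T-47D human breast cells in phenol red-free RPMI1640 with 10% charcoal-stripped FBS were dosed with an 8-point 1:4 dilution series from 100 uM top final concentration, in duplicate. Impedance-based growth was followed for 80 h; AUC analysed versus DMSO.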

Experiment [4] can be described thus: STM_H9_NormalizedViability: Cytotoxicity Assessment at 120 hours in the Stemina devTOX quickPredict H9 human embryonic stem cell (hESC)-based Assay (AID 2283784). The procedure, abridged:
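Undifferentiated H9 hESCs kept pluripotent were exposed to compound, with media and chemical replaced every 24h. CellTiter-Fluor protease-substrate fluorescence was background-corrected and normalized per plate to the 0.1% DMSO vehicle; signal loss indicates reduced viability.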

The target of experiment [5] is AR (gene 367) (UniProt P10275). The experiment in a line: ACEA_AR_antagonist_80hr: ACEA Biosciences xCELLigence Real-Time Cell Analysis on Androgen Receptor Antagonism for Proliferation (AID 2283787).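 Further: hits lower the impedance growth signal relative to DMSO.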 The procedure, abridged:
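Impedance readout (RT-CES), 80 h post-dose; loss-of-signal vs DMSO baseline. 22Rv1 cells in assay medium. Compounds: 8-pt 1:4 series, max 100 uM final, up to 0.5% DMSO; n = 2.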

Experiment [6] concerns the target AR (gene 367) (UniProt P10275). The experiment in a line: ACEA_AR_agonist_80hr: ACEA Biosciences xCELLigence Real-Time Cell Analysis on Androgen Receptor Agonism for Proliferation (AID 2283783).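 Further: hits increase impedance growth signal above DMSO baseline.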 The method, boiled down:
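22Rv1 human prostate cancer cells were seeded after preconditioning in assay medium and monitored overnight, then dosed in an eight-point 1:4 dilution series from 100 uM (≤0.5% DMSO). Impedance-based growth was read at 80 h, gain-of-signal versus DMSO.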

Chain of AR (gene 367) (P10275 whole entry, looked up): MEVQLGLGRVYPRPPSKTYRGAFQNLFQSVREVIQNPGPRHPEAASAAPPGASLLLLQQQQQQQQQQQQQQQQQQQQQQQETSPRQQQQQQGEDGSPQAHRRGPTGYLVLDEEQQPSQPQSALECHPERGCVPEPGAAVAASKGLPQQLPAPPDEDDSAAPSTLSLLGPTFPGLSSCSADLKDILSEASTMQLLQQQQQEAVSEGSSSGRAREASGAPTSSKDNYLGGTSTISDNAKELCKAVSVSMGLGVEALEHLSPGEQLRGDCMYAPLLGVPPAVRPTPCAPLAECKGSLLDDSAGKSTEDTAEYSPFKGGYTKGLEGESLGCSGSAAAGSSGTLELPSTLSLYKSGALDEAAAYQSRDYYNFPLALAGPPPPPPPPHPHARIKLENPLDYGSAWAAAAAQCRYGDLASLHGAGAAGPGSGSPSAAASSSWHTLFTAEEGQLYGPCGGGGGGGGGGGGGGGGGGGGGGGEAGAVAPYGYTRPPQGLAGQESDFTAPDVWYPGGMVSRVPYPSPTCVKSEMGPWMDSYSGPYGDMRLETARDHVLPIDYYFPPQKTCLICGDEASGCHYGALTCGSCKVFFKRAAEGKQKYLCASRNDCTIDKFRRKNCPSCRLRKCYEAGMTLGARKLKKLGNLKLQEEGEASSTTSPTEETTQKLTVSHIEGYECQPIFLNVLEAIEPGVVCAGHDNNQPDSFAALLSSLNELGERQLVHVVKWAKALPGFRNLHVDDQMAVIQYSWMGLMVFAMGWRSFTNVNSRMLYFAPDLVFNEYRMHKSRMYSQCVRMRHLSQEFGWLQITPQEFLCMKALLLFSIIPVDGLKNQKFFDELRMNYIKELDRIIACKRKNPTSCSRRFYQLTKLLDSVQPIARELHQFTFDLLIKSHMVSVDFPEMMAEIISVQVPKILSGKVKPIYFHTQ

`CCn1nc(Cc2ccccc2)cc1C1CCN(C[C@H]2C[C@H](N(C)[C@@H](C(=O)O)C(C)C)C[C@@H]2c2cccc(F)c2)CC1`: the AC50 in experiment [1] was 36 µM (active); in experiment [2], 45 µM (active); in experiment [3], 7.91 µM (active).

Regarding `CCCCCCCCCCCCCCCO`, the results for the AC50 in experiment [1] and in experiment [2] were 78.9 µM (active) and 89.4 µM (active), respectively. Moreover, in experiment [3], the outcome was inactive.

As to `COc1ccc2sc(C(=O)Nc3nnn[nH]3)c(OC(C)C)c2c1`, the AC50 in experiment [1] was 9.32 µM (active); in experiment [2] it was 12.9 µM (active); in experiment [3], 9.87 µM (active); in experiment [4] it was 2.01 µM (active).

In the case of `Cc1ccc(O)cc1`, the result (in experiment [1]; in experiment [2]; in experiment [3]; with AR (gene 367) [5]) was inactive.

`C1=CCCC=CCCC=CCC1`: the result in experiment [1], in experiment [2] and in experiment [3] was inactive.

In the case of `Cc1ccc(S(=O)(=O)O)cc1C`, the call in experiment [1], in experiment [2] and in experiment [3] was inactive.

Consider `C1N2CN3CN1CN(C2)C3`, for which the result (in experiment [1]; in experiment [2]; in experiment [3]; with AR (gene 367) [6]) was inactive.

For the compound `Cc1ccc(C)c(O)c1`, the compound was classed as inactive in experiment [1], in experiment [2] and in experiment [3].

Turning to `CC[C@H](C)C(=O)O[C@H]1C[C@@H](C)C=C2C=C[C@H](C)[C@H](CC[C@@H]3C[C@@H](O)CC(=O)O3)[C@H]21`, the compound was classed as inactive in experiment [1] and in experiment [4]. In addition, the half-maximal activity concentration (AC50) in experiment [2] was 50 µM (active); in experiment [3], 28.2 µM (active).

For the compound `O=c1n(CC2CO2)c(=O)n(CC2CO2)c(=O)n1CC1CO1` (stereo unspecified), the AC50 in experiment [1] was 0.571 µM (active); in experiment [2], 1.02 µM (active); in experiment [3], 35.7 µM (active); in experiment [4], 1.06 µM (active).

Consider `COC(=O)c1c(Cl)c(Cl)c(C(=O)OC)c(Cl)c1Cl`, for which the outcome in experiment [1] and in experiment [3] was inactive. In addition, the AC50 in experiment [2] is 50 µM (active).

`Cn1cnc([N+](=O)[O-])c1Sc1ncnc2nc[nH]c12`: the concentration at half-maximal activity (AC50) in experiment [1] is 1.15 µM (active); in experiment [2] it was 1.52 µM (active); in experiment [3], 1.42 µM (active); in experiment [4], 4.02 µM (active).

Consider `CC(C)(O)c1coc(S(=O)(=O)NC(=O)Nc2c3c(cc4c2CCC4)CCC3)c1`, for which the result in experiment [1], in experiment [2] and in experiment [3] was inactive.

For `CC(C)=CCCC(C)CCO` (stereo unspecified), the result (in experiment [1]; in experiment [2]; in experiment [3]; with AR (gene 367) [5]) was inactive.

Regarding `CCCCCCc1ccc(O)cc1O`, the AC50 in experiment [1] is 16.1 µM (active); in experiment [2], 13.7 µM (active); in experiment [3] it was 80.1 µM (active); in the experiment with AR (gene 367) [5], 11 µM (active).

Consider `CCOc1cccc(-n2cc(C(=O)N3CCN(c4cc(C(=O)O)c5ccccc5c4)CC3)nc2-c2ccc(C)cc2)c1`, for which the AC50 in experiment [1] was 7.41 µM (active); in experiment [2] it was 11.5 µM (active); with AR (gene 367) [5], 12.5 µM (active). Further, in experiment [3], the compound was classed as inactive.

For `CC[C@H]1CC[C@H](NCc2cc3c(cc2OC)[C@H]2C[C@H]2C(=O)N3C)[C@H](c2ccccc2)N1`, the AC50 in experiment [1] was 17.5 µM (active); in experiment [2], 18.2 µM (active); in experiment [3] it was 18.5 µM (active); in experiment [4] it was 9.43 µM (active).

By AC50 is commonly meant the concentration giving half of the maximal activity seen.
